# In PubChem BioAssay AID488969 (Vanderbilt High Throughput Screening Facility, 2010):
# In all, about 110,000 compounds were measured (“z-score”: median about -0.1, highest 2% from about 2 on). This is one part of a sample in which the highest values are shown more often than they occur. Activity calls are given as the source filed them.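 Rule for the calls: active = z-score in the third read window above 3 or below -3; inactive = the rest.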
# Target: Metabotropic glutamate receptor 8 (Rattus norvegicus) (UniProt P70579)
# Sequence (P70579 whole entry, looked up): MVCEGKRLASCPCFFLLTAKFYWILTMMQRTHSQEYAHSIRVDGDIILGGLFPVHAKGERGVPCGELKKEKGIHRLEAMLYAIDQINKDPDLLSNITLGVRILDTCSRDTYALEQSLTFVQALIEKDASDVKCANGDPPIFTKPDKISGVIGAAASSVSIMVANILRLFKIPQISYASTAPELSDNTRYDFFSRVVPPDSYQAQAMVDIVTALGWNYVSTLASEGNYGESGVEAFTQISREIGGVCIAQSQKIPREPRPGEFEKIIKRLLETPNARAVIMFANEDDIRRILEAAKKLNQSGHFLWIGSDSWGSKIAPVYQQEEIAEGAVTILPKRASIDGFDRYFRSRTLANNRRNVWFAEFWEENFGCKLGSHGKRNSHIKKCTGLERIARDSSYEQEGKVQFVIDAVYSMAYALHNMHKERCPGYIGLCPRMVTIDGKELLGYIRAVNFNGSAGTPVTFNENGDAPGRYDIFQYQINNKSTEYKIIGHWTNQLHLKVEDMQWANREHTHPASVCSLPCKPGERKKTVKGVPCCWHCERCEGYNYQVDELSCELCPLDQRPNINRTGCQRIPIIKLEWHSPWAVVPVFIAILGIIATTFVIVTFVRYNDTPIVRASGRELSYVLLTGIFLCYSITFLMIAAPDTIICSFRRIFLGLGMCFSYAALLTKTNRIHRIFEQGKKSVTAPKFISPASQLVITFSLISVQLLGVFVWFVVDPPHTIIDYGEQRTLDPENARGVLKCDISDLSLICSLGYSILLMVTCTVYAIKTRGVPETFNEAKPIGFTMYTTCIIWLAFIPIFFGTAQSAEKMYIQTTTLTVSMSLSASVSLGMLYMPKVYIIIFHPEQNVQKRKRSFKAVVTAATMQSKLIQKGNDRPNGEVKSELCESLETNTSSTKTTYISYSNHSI
# Experiment: mGluR8 Gi/Go-coupled signaling modulation – cell-based, rat, thallium flux, HTS, primary screen (AID 488969)
# Settings: HEK293 rat mGluR8, GIRK (G protein-gated inwardly rectifying potassium channel) thallium flux, FluoZin2; at 10 µM; stronger effect = higher value; submaximal glutamate (EC20) added with thallium
row,SMILES,z-score
1,CCCCn1c(-c2csc(CC)c2)n[nH]c1=S,2.15
2,Cc1c(C(=O)OC(C)C)sc(NC(=O)C2CCCO2)c1C(=O)OC(C)C (stereo not drawn),-0.0386
3,O=C(NC1CCCCCC1)c1cccc(N2CCCC2=O)c1,-0.399
4,COC(=O)c1ccc(NS(=O)(=O)c2ccc(OC)cc2)cc1,0.37
5,Fc1ccc(/C=N/n2c(-c3cccs3)n[nH]c2=S)cc1,4.92 (active)
6,CS(=O)(=O)N(CC(=O)N1CCN(c2ccccc2)CC1)c1ccc(Cl)c(C(F)(F)F)c1,-0.0753
7,O=C(c1scc2c1CCCC2)N1CCCCC1,-0.475
8,COc1ccc(CCNC(=O)C2CC(=O)N(c3ccccc3)C2)cc1OC (stereo not drawn),0.172
9,COC(=O)c1c(NC(C)=O)sc2c1CCCC2,-0.117
10,CCN(CC)S(=O)(=O)c1ccc(C(=O)Nc2nnc(C(C)C)s2)cc1,-0.2
11,CC(NC(=S)Nc1ccccc1OC(F)F)C(C)(C)C (stereo not drawn),-0.263
12,Cc1cc2nc3c(nc2cc1C)C1(C(=O)N(C)C)CCC3(C)C1(C)C (stereo not drawn),-0.192
13,Cc1ccc(C)c(OCC(=O)N/N=C/c2c(C)nn(-c3ccccc3)c2Cl)c1C,-0.185
14,CN(C)S(=O)(=O)c1cccc(NC(=O)COC(=O)CCSc2ccc(Cl)cc2)c1,0.722
15,CCN1CCN(c2cc(C)c3cc(NC(=O)c4ccc(Br)o4)ccc3n2)CC1,3.44 (active)
16,Cc1c(Nc2nc3ccccc3nc2NS(=O)(=O)c2ccccc2)c(=O)n(-c2ccccc2)n1C,-0.716
17,COC(=O)c1c(NC(=S)Nc2ccccc2Cl)sc(C)c1C,0.827
18,S=c1nc2ccccc2c2nc(-c3ccccc3)[nH]n12,2.81
19,CN1CCN(S(=O)(=O)c2cccc(S(=O)(=O)c3cccc(S(=O)(=O)N4CCN(C)CC4)c3)c2)CC1,14 (active)
20,Cc1cccc(C)c1OCC(=O)Nc1oc(-c2ccccc2)c(-c2ccccc2)c1C#N,-0.376
21,COc1ccc(C(=O)N/C(=C\c2cccc3ccccc23)C(=O)NCCc2c[nH]c3ccccc23)cc1OC,-1.59
22,CC(=O)Nc1cccc(Oc2cc(C#N)c(C#N)cc2N2CCCCCC2)c1,2.07
23,Cc1cccc(CN2C(=O)N/C(=C/c3ccc(C)s3)C2=O)c1,-0.147

row,SMILES,z-score
1,Cc1ccc(OCCCN(C)C)c(Br)c1,1.17
2,S=c1[nH]nc(CSCc2ccc(Cl)cc2Cl)n1-c1ccccc1,15.5 (active)
3,Cc1nc2ccc(NC3=NCCCCC3)cc2s1,0.806
4,CCCn1c(SCC(N)=O)nc2c(c1=O)C1(CCCC1)Cc1ccccc1-2,-0.333
5,O=C(Nc1cccc(-c2cc3ccccc3oc2=O)c1)c1ccc(Br)o1,-0.101
6,Cc1ccc(Oc2cc([N+](=O)[O-])cc3c2C(=O)Nc2ccccc2O3)cc1,-0.0885
7,CCc1ccc(S(=O)(=O)N(C(=O)c2ccncc2)c2ccc(OC(=O)c3ccncc3)cc2)cc1,-0.659
8,Cc1ccc(-c2ccnc(=S)[nH]2)cc1,0.997
9,COc1ccc(-c2nnc(SC(C)C(=O)NNC(=O)c3ccc(C)cc3)o2)cc1 (stereo not drawn),2.1
10,Cc1cc(C(=O)NCC(=O)OCC(=O)N(C)C2CCCCC2)ccc1[N+](=O)[O-],0.828
11,Cc1cc(NC(=O)c2ccc(COc3ccc(Cl)c(C)c3)o2)no1,-0.225
12,CS(=O)(=O)N(CC(=O)NCc1ccco1)c1ccc(Cl)c(C(F)(F)F)c1,4.31 (active)
13,O=C(NCC1CCN(c2ccc(S(=O)(=O)N3CCOCC3)cc2)CC1)c1cccc(Cl)c1,0.0384
14,COc1ccc(-n2c(C)nc3cc(C(=O)NCc4ccc5c(c4)OCO5)ccc32)cc1,-0.347
15,COc1ccc(OC)c(NC(=O)C(Sc2ccccc2)c2ccccc2)c1 (stereo not drawn),0.629
16,CON(c1nc(N(C)C)nc(N(C)C)n1)S(=O)(=O)c1ccccc1Cl,-0.678
17,O=C(Cn1c(=O)[nH]c2ccsc2c1=O)NC1CCCCCC1,8.37 (active)
18,COCCCNC(=O)C(C#N)c1nc2ccccc2nc1N1CCCC1 (stereo not drawn),-0.459
19,Cc1ccc(Cn2c(SCC(C)C)nc3c2c(=O)[nH]c(=O)n3C)cc1,-0.876
20,CCCCn1c(O)c(N=NC(=O)Cn2c(C(F)(F)F)nc3ccccc32)c2ccccc21,0.194
21,Cn1c(C(C(=O)NCC2CCCO2)N(C(=O)Cn2nnc3ccccc32)C2CCCCC2)nc2ccccc21 (stereo not drawn),-0.0111
22,Cc1cccc(NC(=O)c2cc(NC(=O)c3ccco3)ccc2Cl)n1,-0.288
23,O=C(/C=C/c1ccc(F)cc1)c1ccccc1Br,-0.272

row,SMILES,z-score
1,COc1ccc(C2C3=C(CC(C)(C)CC3=O)Oc3ncn(Cc4ccccc4)c(=N)c32)cc1 (stereo not drawn),2.84
2,OCCN(Cc1ccccc1)Cc1ccccc1Cl,0.0815
3,Cc1nnc2c3ccccc3c(-c3cccc4ccccc34)nn12,-1.04
4,CC(C(=O)NCCN1C(=O)S/C(=C\c2cccs2)C1=O)N1C(=O)c2ccccc2C1=O (stereo not drawn),-0.139
5,CC(c1ccccc1)n1c(-c2ccncc2)n[nH]c1=S (stereo not drawn),0.000563
6,CC(/C=N/NC(=O)c1cc(-c2ccc(Cl)cc2)nc2ccccc12)=C\c1ccco1,0.0726
7,COc1ccc2cc(C(=O)Nc3ccc(F)cc3)sc(=O)c2c1OC,0.534
8,Cc1ccc2c(Cn3cc(C(F)(F)F)cc(Cl)c3=O)cc(=O)oc2c1,-0.249
9,O=C(Nc1cccc(-c2nnc(-c3ccccc3)o2)c1)C1CCCCC1,-0.0325
10,N#Cc1c(-c2cccnc2)c2c([nH]c1=S)CCCC2,-0.285
11,CCOc1cc(C)cc2oc(=O)cc(-c3ccccc3)c12,0.0205
12,CCN=c1scc(-c2ccco2)n1/N=C/c1ccc(OC)c(O)c1,0.709
13,O=C(NC(=S)Nc1ccc2c(c1)OCCO2)c1cccc(Br)c1,0.945
14,O=C(Nc1nnc(-c2ccc3c(c2)CCCC3)o1)c1ccccc1,15.5 (active)
15,CCN(c1ccc(NC(=O)COC(=O)CCC(=O)c2ccc(F)cc2)cc1)C(C)C,-0.471
16,Cc1ccc(/C=N/n2c(-c3ccco3)n[nH]c2=S)s1,0.259
17,O=C(NC(=S)NCCN1CCOCC1)c1ccccc1Br,0.00751
18,Cc1ccc([N+](=O)[O-])cc1NC(=S)NC(=O)c1cccs1,2.46
19,O=[N+]([O-])c1ccc(-c2cn(-c3ccccc3)c(=S)[nH]2)cc1,-0.00967
20,COC(=O)c1ccc(NC(=S)NC2CCCCC2)cc1,0.1
21,CC1CN(CC(=O)c2c(N)n(Cc3ccccc3)c(=O)n(C)c2=O)CC(C)O1 (stereo not drawn),0.178
22,Cc1c(Cl)cccc1-c1ccc(/C=N/n2cnnc2)o1,-0.29
23,Cc1ccc(-c2nc3ccccc3o2)cc1NC(=S)NC(=O)c1cc2ccccc2o1,2.35

row,SMILES,z-score
1,CS(=O)(=O)c1ccc2nc(NC(=O)Nc3cccc(Cl)c3)sc2c1,0.135
2,Cc1[nH]n(-c2ccccc2)c(=O)c1N=Nc1nccs1,14.8 (active)
3,COc1ccc(CNC(=O)COC(=O)CCC2CCCCC2)cc1,-0.328
4,COc1ccc(CCNC(=O)C2CCN(S(=O)(=O)c3ccc(OC)c(OC)c3)CC2)cc1,-0.362
5,O=C(NCCSc1c[nH]c2ccccc12)c1ccc(Br)o1,-0.00412
6,CC(=O)Nc1ccc(NC(=S)Nc2ccccc2)cc1,-0.0688
7,Cc1ccc(NC(=O)c2ccc(OC(=O)COc3ccc(Cl)cc3C)cc2)cc1,-0.069
8,CCOC(=O)c1c(C)[nH]c(C(=O)COC(=O)/C=C/c2ccc3c(c2)OCO3)c1C,0.00271
9,CC(C)Oc1ccc(Cc2cnc(N)nc2N)cc1,1.03
10,Cc1noc(C)c1C(=O)NCCc1ccc(Cl)cc1,-0.377
11,CCc1cccc(NC(=O)NC2CCCCC2)c1,4.38 (active)
12,CCOc1ccc(Nc2ncnc(N)n2)cc1,4.23 (active)
13,S=c1[nH]nc(CSc2nc3ccccc3s2)n1C1CCCCC1,14.9 (active)
14,CN1C(=O)NC(c2ccccc2)C2=C1CN(Cc1ccccc1)C2=O (stereo not drawn),7.33 (active)
15,CCN(CC)CCCNC(=O)c1ccc(Cl)c(S(=O)(=O)Nc2ccccc2OC)c1,-0.0127
16,N#C/C(=C/c1ccc(N2CCCC2)c([N+](=O)[O-])c1)c1nc2ccccc2[nH]1,0.0678
17,O=C(NCCCn1ccnc1)Nc1ccc(Cl)c(Cl)c1,3.92 (active)
18,Cc1cc(/N=C/N(C)C)on1,-0.0351
19,COc1ccc(-c2nnc(SC(C)C(=O)Nc3cccc(Cl)c3)o2)cc1 (stereo not drawn),-0.517
20,CCCCNC(=S)N=Nc1c(O)n(Cc2ccccc2)c2ccccc12,3.24 (active)
21,CCN(CC)CCn1c(=S)[nH]c2cc(Cl)ccc2c1=O,1.41
22,CCn1c(CCNC(=O)c2ccc(Cl)cc2)n[nH]c1=S,-0.774
23,COc1ccc(C(=O)NC(=S)Nc2ccccc2F)cc1,0.595

row,SMILES,z-score
1,CCOC(=O)C1C(=O)C=C(c2cccc(NS(C)(=O)=O)c2)CC1c1ccco1 (stereo not drawn),-0.737
2,Nc1cc(N)nc(SCC(=O)Nc2ccccc2)n1,-0.306
3,CC1CCN(S(=O)(=O)c2ccc(NC(=O)CN3CCN(C)CC3)cc2)CC1,0.193
4,COc1ccc(/C=C2\CCOC2=O)cc1,0.296
5,CC(=O)c1ccc(NC(=O)CCn2c(=O)oc3ccccc32)cc1,-0.318
6,CCOC(=O)c1cn(-c2ccccc2CO)c2c(F)c(F)c(F)cc2c1=O,-0.237
7,S=C(NCCc1ccccc1)Nc1ccc(Cl)cc1Cl,1.43
8,CC(=O)Nc1ccc(Oc2cc(C#N)c(C#N)cc2N2CCOCC2)cc1,0.123
9,COCCNC(=O)Cn1ncc2ccsc2c1=O,2.25
10,CCn1ncc(Cl)c1C(=O)NC(C)c1ccccc1 (stereo not drawn),0.00989
11,CCOC(=O)Cc1csc(SCC(=O)Nc2cccc(Cl)c2)n1,0.368
12,CCOc1cc(CNCCSc2nnnn2C)cc(Br)c1OCc1ccccc1F,0.196
13,O=C(O)/C=C/c1cn(-c2ncc(C(F)(F)F)cc2Cl)c2ccccc12,-0.0759
14,COc1ccc(OC)c(N2Cc3cc(C)c(C)cc3C2)c1,0.286
15,Cc1ccc(S(=O)(=O)NCCNC(=O)C2CCCNC2=O)cc1 (stereo not drawn),2.41
16,CC(C)c1ccc(-c2noc(C3CCCN(C(=O)c4ccc(F)cc4F)C3)n2)cc1 (stereo not drawn),-0.983
17,CCCc1cc(C(N)=S)ccn1,2.24
18,O=[N+]([O-])c1ccc(N2CCN(S(=O)(=O)c3ccccc3[N+](=O)[O-])CC2)cc1N1CCc2ccccc2C1,-0.00158
19,O=C(COC(=O)c1cccc([N+](=O)[O-])c1)NCc1ccc2c(c1)OCO2,-0.0402
20,O=C(NC(C(=O)O)c1ccccc1)c1ccc(S(=O)(=O)N2CCOCC2)cc1 (stereo not drawn),-0.0595
21,Cc1cc(NC(=O)CSc2nc(CC(C)(C)C)nc3c2c(=O)n(C)c(=O)n3C)no1,-0.0135
